# About 1,300 (0.36%) of roughly 360,000 compounds were called active. The sample holds actives, similar compounds and a random draw of the others, so the mix is not that of the screen. Values without a mark were called inactive.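 The calls were made as follows: active = corrected activity change at or below -50% at 5 µM; inactive = the rest.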
# Test: cytotoxicity in KKLEB CF airway cells, primary screen, cytotoxicity control for CF NF-kB inhibitor project, cell-based, uHTS, fluorescence assay plates (AID 602141)
# Settings: KKLEB CF airway cells viability, ATPlite luminescence, overnight; at 5 µM; hits give low values; cells stimulated with P. aeruginosa culture filtrate
row,SMILES,activity change (cytotoxicity)
1,CCCNC(=O)CCn1cc(-c2ccc(OC)cc2)nc1CCN,2.3%
2,O=C(Nc1cccc2ccccc12)c1onc2c1CCCC2,5.7%
3,CCCn1nnc2sc3c(c2c1=O)CCC(C)C3 (stereo not given),-55.8% (active)
4,NC(c1csc(NC(=O)Nc2cccc(C(F)(F)F)c2)n1)C1CCCCC1 (stereo not given),-57.8% (active)
5,O=C(Nc1ccccc1Cl)c1ccccc1S(=O)(=O)c1ccccc1[N+](=O)[O-],4.2%
6,Nc1ncnc2c1ncn2[C@@H]1O[C@H](C(=O)NS(=O)(=O)c2c(Cl)nc3sccn23)[C@@H](O)[C@H]1O,-8.7%
7,COc1ccc(NC(=O)C2Cc3c(-c4ccc5c(c4)OCO5)ccnc3O2)cn1 (stereo not given),-19.2%
8,COc1cccc(NCCC(=O)c2cccc([N+](=O)[O-])c2)c1,1.2%
9,Cc1ccc2nc(-c3ccco3)c(Cc3cccc(Cl)c3)n2c1,6.4%
10,O=C(O)CSCC(=O)Nc1ccc(C(F)(F)F)cc1,-4%
11,CC(C)CCOc1ccc(C(=O)C[N+]2(C)CCOCC2)cc1,1.8%
12,CCCn1nnnc1NCc1ccc(OC)cc1,5.9%
13,CC(C)NC(=O)C1(C)CCCCCN1C(=O)c1ccc(-c2ccccc2)cc1 (stereo not given),-2%
14,COc1ccc(-c2c(C#Cc3ccsc3)c3cc(-c4ccc(CN5CCOCC5)cc4)ccc3n2C)cc1,-4.5%
15,O=C(N/N=C/c1ccccn1)c1cccc(NC(=O)c2ccc(Cl)cc2)c1,-1.1%
16,COc1ccc(C(CC(=O)Nc2ccc(C)cc2)NC(=O)C(F)(F)F)cc1 (stereo not given),6.9%
17,Cc1ccccc1C(CC(=O)c1cccs1)C(C#N)C#N (stereo not given),-51.2% (active)
18,O=C(Cc1ccc(Cl)c(Cl)c1)Nc1ccc(SC(F)F)cc1,-64.7% (active)
19,COC(=O)c1sc(NC(=O)c2ccc(OC)cc2OC)nc1C,-66.8% (active)
20,Cc1ccc(S(=O)(=O)N(C)C)cc1NC(=O)CN1c2cccc3cccc(c23)S1(=O)=O,-28.1%
21,CCC/C(O)=C1\C(=O)CC(C)(C)CC1=Nc1ccccc1OC,21.9%
22,COc1cccc2c1C(=O)c1c(O)c3c(c(O)c1C2=O)CC(O)(C(C)=NNC(=O)c1ccc(Cl)c(Cl)c1)CC3OC1CC(N)C(O)C(C)O1 (stereo not given),-53.3% (active)
23,O=C(NC(Nc1nc2ccc([N+](=O)[O-])cc2s1)(C(F)(F)F)C(F)(F)F)c1ccccc1,-70.6% (active)

row,SMILES,activity change (cytotoxicity)
1,O=[N+]([O-])/C=C1\CCCCCN1,-1.7%
2,CC(=O)Nc1ccc(SCC(=O)NC(=O)c2ccc(Cl)cc2)cc1,8%
3,CCn1cc(NC(=O)Nc2ccc(OC)c(OC)c2)c(C(N)=O)n1,-3.5%
4,c1ccc2c(c1)OCC(c1nn3cnnc3s1)O2 (stereo not given),0.1%
5,COc1ccc(C2CC(=O)C=C(NCC3CCCO3)C2)cc1 (stereo not given),0%
6,COC(=O)c1cc(NC(=O)c2nn(C)c(=O)c3ccccc23)cc(C(=O)OC)c1,-11.1%
7,CC(C)Nc1nc(NCCOc2ccccc2Cl)c2sccc2n1,-5.6%
8,Cc1cc(NC(=O)CSc2nc(C(C)C)nc3sc4c(c23)CCC(C)C4)no1 (stereo not given),-1.3%
9,C=CCOc1nc2c(c(=O)n(C)c(=O)n2C)n1Cc1ccc(Cl)cc1Cl,9.5%
10,CC1=CCC2C(=O)N(c3cccc(C(=O)NC(C)c4ccccc4)c3)C(=O)C2C1 (stereo not given),-1.1%
11,CC(Oc1ccc(F)cc1F)C(=O)/C=C/N(C)C (stereo not given),4.1%
12,COc1ccc(CCNC(=O)CN(c2ccccc2)S(C)(=O)=O)cc1OC,8.4%
13,COc1ccc(S(=O)(=O)NC(CC(=O)NCc2ccccc2OC)c2ccco2)cc1 (stereo not given),5%
14,C=CCNC(=S)NNC(=O)COc1c(Cl)cc(Cl)cc1Cl,-16.4%
15,Cc1ccc2nc(-c3ccc(Br)cc3)cn2c1,-30%
16,Cc1cccc(C(=O)O)c1[N+](=O)[O-],14%
17,Cc1cc(C)cc(-c2nnc(SCC(=O)NC3CC3)o2)c1,8.4%
18,C[C@@H]1CN([C@H](C)CO)C(=O)c2cc(NC(=O)NC3CCCCC3)ccc2O[C@H]1CN(C)S(C)(=O)=O,2.2%
19,COc1ccc(C2=NO[C@@H]3C(=O)N(Cc4ccccc4)C(=O)[C@H]23)cc1OC,-0.3%
20,COc1ccc(C(N)c2csc(NC(=O)Nc3cccc(C(F)(F)F)c3)n2)cc1 (stereo not given),-18.3%
21,CCOC(=O)c1cnc(COc2ccccc2Cl)[nH]c1=O,4.6%
22,CCN(CC(=O)Nc1ccccc1C(F)(F)F)C(=O)C1CCN(C(=O)Nc2ccccc2)CC1,-2.1%
23,O=C(NC1=CC(=O)c2ccccc2C1=O)c1ccccc1,-97.9% (active)

row,SMILES,activity change (cytotoxicity)
1,COC(=O)c1sc(-c2ccc(C(C)(C)C)cc2)cc1NC(=O)/C=C/C(=O)O,-51.8% (active)
2,CC(=O)NC(C(=O)NCC(N)=O)C(C)C (stereo not given),-4.4%
3,O=C(Nc1ccc(S(=O)(=O)N2CCCCCC2)cc1)c1c(F)cccc1F,5.1%
4,CO[C@@H]1[C@@H](OC(N)=O)[C@@H](O)C(Oc2ccc3c(O)c(NC(=O)c4ccc(O)c(CC=C(C)C)c4)c(=O)oc3c2C)OC1(C)C (stereo not given in full),44.1%
5,O=C(OC12CC3CC(CC(C3)C1)C2)c1ccc(NCc2cc(O)ccc2O)cc1,-63.4% (active)
6,S=c1[nH]cc(-c2ccc(Cl)cc2)n1-c1ccccc1,6.2%
7,O=C(NCC(=O)N1CCN(c2ccccc2F)CC1)c1cccs1,10.7%
8,Cc1ccc(S(=O)(=O)N(CC(=O)Nc2cccc([N+](=O)[O-])c2)Cc2ccc(Cl)cc2)cc1,10.5%
9,O=C(NCC(F)(F)F)c1ccc(S(=O)(=O)NCCc2ccc3c(c2)OCCO3)cc1,19.2%
10,COC(=O)/C=C\C(=O)Nc1cccc([N+](=O)[O-])c1,-64.1% (active)
11,CCNC(=O)CC1C(=O)N(c2ccc(F)cc2)C(=O)N1CCc1sccc1C (stereo not given),15.4%
12,Cc1ccc(C=O)c([B-](F)(F)F)c1,7.5%
13,CC(C)(C)c1nc2ccccc2c(=O)n1N1C(=O)c2ccccc2C1=O,-12.6%
14,CC(=O)c1cccc(-c2cnc3c(NC=O)cc(-c4ccc(N(C)C)cc4)cn23)c1,-27.1%
15,CS(=O)(=O)N(CC(=O)N/N=C/c1ccccn1)c1ccc(Oc2ccccc2)cc1,1.8%
16,COc1ccc(NC(=O)COC(=O)C2COc3ccccc3O2)cc1 (stereo not given),12.9%
17,CC[C@]12c3[nH]c4cc(CCC(=O)N(C)C)ccc4c3CCN1C(=O)[C@@H](CC(=O)NCCCn1ccnc1)C[C@@H]2C(=O)N1CCN(C(=O)C2CC2)CC1,0.6%
18,Cc1c(NC(=O)Nc2cccc([N+](=O)[O-])c2)c(=O)n(-c2ccccc2)n1C,0%
19,Cc1ccccc1OCC(=O)Nc1nc(C)c(C(=O)N(C)C)s1,2.2%
20,CCCCC(c1nnnn1CS(=O)(=O)c1ccc(C)cc1)N1CCC(C(N)=O)CC1 (stereo not given),-15%
21,Cc1cnc(C(=O)Oc2cccc(Cl)c2Cl)cn1,14.6%
22,CCCSc1nc2sc3c(c2c(=O)n1-c1ccc(OC)cc1)CCN(C)C3,6.6%
23,CN(CC(=O)NCC(c1ccccc1)N1CCCC1)S(=O)(=O)c1ccc(Cl)cc1 (stereo not given),16%

row,SMILES,activity change (cytotoxicity)
1,CCCSc1nsc(N)n1,-4.9%
2,CS/C(=C\[N+](=O)[O-])Nc1ccc(C)cc1,-4.4%
3,O=C(NCCCN1CCCCC1)C1CC(=O)N(CCc2ccccc2)C1 (stereo not given),-3.7%
4,O=S(=O)(O)CCN1CCOCC1,-2.1%
5,CC(=O)Nc1cccc(-c2cc(NC=O)c3ncc(-c4ccc(F)c(Cl)c4)n3c2)c1,0.8%
6,COc1cc(NC(=O)c2ccccc2NS(=O)(=O)c2ccc(Cl)s2)cc(OC)c1,-57.2% (active)
7,O=C(Nc1cccc(C(=O)NC2CC2)c1)c1ccc(F)c(S(=O)(=O)N2CCOCC2)c1,-2.3%
8,Cn1c(SCC(=O)Nc2ccc(Br)cc2F)nnc1-c1ccco1,-9.6%
9,O=C(O)Cc1ccc(NCc2ccccc2Cl)cc1,7.8%
10,Fc1ccc(-c2ccc(CNCc3ccccn3)o2)cc1Cl,5.4%
11,COCCCNC(=O)C1CC(=O)N(CCc2ccc(F)cc2)C1 (stereo not given),1.6%
12,C=C(C)C(=O)O[C@H]1C/C(C)=C\C(=O)/C=C(\C)[C@H](O)[C@@H]2OC(=O)C(=C)[C@@H]21,-78.6% (active)
13,CC(=O)NC(c1cccc(F)c1)c1nc(-c2cccc(F)c2)cs1 (stereo not given),-3.6%
14,CCN1CCC(O)(/C=C/c2ccc(C)cc2)C(C(=O)/C=C/c2ccc(C)cc2)C1 (stereo not given),-73.7% (active)
15,COc1cc(SC)ccc1C(=O)Nc1nc(C)cs1,-88.8% (active)
16,Cc1c(CCO)c(=O)[nH]n1C(=O)c1c(F)cccc1F,1.8%
17,COC(=O)c1ccc(C(=O)Nc2cc(Cl)ccc2Cl)cc1NC(=O)c1ccccc1C,-62.7% (active)
18,CSc1nnc(NC(=O)c2nc(S(=O)(=O)Cc3ccc(C)cc3)ncc2Cl)s1,-74.7% (active)
19,COc1ccc(C(C(=O)NC2CCCCC2)N(C(=O)CCl)c2ccccc2Cl)cc1 (stereo not given),4.1%
20,COc1ccc(NC(=O)/C(Cl)=C(/Cl)S(=O)Cc2ccc(C)cc2)cn1 (stereo not given),-105% (active)
21,Cc1c2cn[nH]c(=O)c2c(C)n1Cc1ccc(F)cc1,-2.2%

# Reference: PubChem BioAssay AID602141 (Sanford-Burnham Center for Chemical Genomics, 2011)
